Hits are enriched below; roughly 3.1% of the tested compounds scored in any of these assays.
NadD inh: NadD (S. aureus) enzyme inhibition; purified NadD enzyme, colorimetric absorbance read-out; inhibition, % at 20 µM; hit rate 0.78% among 360,000; AID 602399; in the data active = inhibition above about 26%
FAS-TE inh: inhibitors of human fatty acid synthase thioesterase domain. P49327. recombinant FAS-TE, OMFH fluorogenic substrate, fluorescence endpoint. inhibition, % at 15 µM. hit rate 0.67% among 360,000;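 active = compounds whose normalised, plate-corrected inhibition of enzyme fluorescence in the single-dose primary screen is 50% or more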
Target sequence (P49327 whole entry, looked up, the tested form may be a part): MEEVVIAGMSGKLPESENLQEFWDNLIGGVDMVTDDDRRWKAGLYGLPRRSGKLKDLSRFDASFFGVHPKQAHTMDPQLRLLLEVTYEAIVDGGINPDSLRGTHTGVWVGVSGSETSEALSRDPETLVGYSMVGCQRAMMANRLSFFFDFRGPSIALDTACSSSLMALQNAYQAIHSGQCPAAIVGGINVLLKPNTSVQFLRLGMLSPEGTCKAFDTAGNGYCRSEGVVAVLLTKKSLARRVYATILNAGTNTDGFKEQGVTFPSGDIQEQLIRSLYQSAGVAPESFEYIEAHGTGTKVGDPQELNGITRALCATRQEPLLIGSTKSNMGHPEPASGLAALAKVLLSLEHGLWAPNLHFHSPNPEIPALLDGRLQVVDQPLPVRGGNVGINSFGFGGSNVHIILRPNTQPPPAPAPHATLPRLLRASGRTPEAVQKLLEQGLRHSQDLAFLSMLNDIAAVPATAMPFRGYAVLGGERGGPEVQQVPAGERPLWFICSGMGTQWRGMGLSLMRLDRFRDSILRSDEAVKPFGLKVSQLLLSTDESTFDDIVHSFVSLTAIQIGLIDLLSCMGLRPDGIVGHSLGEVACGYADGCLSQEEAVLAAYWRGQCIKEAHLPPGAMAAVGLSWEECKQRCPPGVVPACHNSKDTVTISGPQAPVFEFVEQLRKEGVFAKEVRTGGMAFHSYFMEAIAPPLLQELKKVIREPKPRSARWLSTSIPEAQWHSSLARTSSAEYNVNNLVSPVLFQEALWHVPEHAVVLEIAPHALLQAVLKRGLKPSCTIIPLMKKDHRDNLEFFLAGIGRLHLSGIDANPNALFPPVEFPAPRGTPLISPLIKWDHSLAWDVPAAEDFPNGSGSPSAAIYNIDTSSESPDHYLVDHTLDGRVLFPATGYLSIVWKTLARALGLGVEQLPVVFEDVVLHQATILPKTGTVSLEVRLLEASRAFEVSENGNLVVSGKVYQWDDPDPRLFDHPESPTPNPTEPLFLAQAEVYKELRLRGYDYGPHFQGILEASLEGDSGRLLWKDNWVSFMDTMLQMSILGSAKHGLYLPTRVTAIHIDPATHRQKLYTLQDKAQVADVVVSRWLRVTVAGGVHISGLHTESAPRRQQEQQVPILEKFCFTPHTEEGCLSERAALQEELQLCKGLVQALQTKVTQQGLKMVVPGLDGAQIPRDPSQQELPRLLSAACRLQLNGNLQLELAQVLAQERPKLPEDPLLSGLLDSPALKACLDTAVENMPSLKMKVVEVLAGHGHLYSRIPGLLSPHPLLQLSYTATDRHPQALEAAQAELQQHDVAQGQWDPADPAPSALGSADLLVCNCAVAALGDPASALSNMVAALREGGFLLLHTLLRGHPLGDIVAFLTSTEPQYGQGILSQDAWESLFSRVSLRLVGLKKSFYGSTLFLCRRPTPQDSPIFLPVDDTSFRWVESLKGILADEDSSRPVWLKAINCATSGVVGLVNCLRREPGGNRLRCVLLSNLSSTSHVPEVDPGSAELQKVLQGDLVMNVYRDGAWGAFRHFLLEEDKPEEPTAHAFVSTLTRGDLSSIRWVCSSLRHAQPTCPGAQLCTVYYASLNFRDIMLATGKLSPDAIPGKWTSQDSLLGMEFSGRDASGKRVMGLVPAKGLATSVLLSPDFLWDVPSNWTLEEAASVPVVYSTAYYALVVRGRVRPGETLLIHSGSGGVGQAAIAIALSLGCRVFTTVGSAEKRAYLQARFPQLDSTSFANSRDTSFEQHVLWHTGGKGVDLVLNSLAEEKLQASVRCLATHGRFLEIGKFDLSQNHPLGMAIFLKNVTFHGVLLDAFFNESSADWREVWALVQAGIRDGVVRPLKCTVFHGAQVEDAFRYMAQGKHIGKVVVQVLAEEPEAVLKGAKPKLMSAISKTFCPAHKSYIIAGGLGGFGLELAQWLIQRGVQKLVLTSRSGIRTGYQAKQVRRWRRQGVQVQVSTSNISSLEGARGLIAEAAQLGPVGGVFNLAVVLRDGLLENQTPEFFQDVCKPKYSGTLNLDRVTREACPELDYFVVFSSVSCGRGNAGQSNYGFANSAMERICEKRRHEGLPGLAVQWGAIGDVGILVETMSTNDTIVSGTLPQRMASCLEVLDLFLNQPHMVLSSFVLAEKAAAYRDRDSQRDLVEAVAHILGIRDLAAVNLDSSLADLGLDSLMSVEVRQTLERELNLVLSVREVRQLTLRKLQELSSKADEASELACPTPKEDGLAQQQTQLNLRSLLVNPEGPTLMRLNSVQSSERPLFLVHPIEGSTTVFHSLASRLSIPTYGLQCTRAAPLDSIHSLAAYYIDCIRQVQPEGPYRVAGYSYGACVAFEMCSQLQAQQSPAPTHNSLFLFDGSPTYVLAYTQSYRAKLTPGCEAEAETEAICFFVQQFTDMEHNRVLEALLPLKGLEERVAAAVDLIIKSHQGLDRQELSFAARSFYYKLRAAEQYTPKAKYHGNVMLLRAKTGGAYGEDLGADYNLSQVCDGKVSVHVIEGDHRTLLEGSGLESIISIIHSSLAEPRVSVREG
SUMO Mot1 rescue: SUMOylation pathway inhibition by Mot1-301 growth rescue; AID 2716; growth rescue, % at 18.8 µM; S. cerevisiae Mot1-301 growth rescue, ATP luminescence, 38.5C; percent above DMSO median, 100 means doubled; hit rate 1% among 320,000;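 active = every valid replicate shows activation above 250% relative to neutral control wells; inactive = the rest, any valid replicate at or below 250%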
ATG4B inh: inhibitors of human ATG4B cysteine protease; ATG4B cleavage of LC3-PLA2, NBD-HPC fluorescence, 1 h; hit rate 0.51% among 340,000; inhibition, % at 8.33 µM; AID 504462; in the data active = inhibition above about 40%
Calb FLC: C. albicans growth modulation with fluconazole | C. albicans CaCi-2 (fluconazole-resistant clinical isolate) + fluconazole, Alamar Blue growth, 48 h | growth inhibition, % (test concentration not listed) | hit rate 0.57% among 300,000;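 active = growth inhibition above about 58% in most replicates, limit read from the data, passing the limit was not always enough; inconclusive = exactly half the replicates above a set limit; inactive = most replicates below a set limit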;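 note: all wells also contain fluconazole at 8 µg/ml as a sub-toxic cotreatment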
Numbers stand for hits; - = inactive; ? = inconclusive; . = not tested or not shown; + = active, no number.

SMILES | NadD inh | FAS-TE inh | SUMO Mot1 rescue | ATG4B inh | Calb FLC
CCOC(=O)c1c(NC(=O)C2C3C=CC(CC3)C2C(=O)O)sc(C)c1C (configuration not stated) | - | - | 298.4 | - | -
O=C(COc1ncnc2ccccc12)NCCC1=CCCCC1 | - | - | - | - | -
CN1CCN(c2nc3c(c(=O)n(C)c(=O)n3C)n2Cc2ccc(Cl)cc2)CC1 | - | - | 288.8 | - | -
COc1ccc(-n2nc(C(=O)NCC(=O)N3CCN(c4ccc(F)cc4)CC3)c3ccccc3c2=O)c(OC)c1 | - | - | - | - | 98.9
CCCN(CCC)CCNC(=O)c1cc2c(=O)n(C)c3ccccc3c2n1C | - | - | 323.0 | - | -
O=[N+]([O-])c1ccc(Sc2ncccn2)c([N+](=O)[O-])c1 | - | - | - | - | -
CC(=O)c1cccc(NC(=O)C2Cc3c(-c4cccc(C(C)=O)c4)ccnc3O2)c1 (configuration not stated) | - | - | . | . | .
CC(C(=O)N(C)Cc1ccccc1)N1CCN(C/C=C/c2ccccc2)CC1 (configuration not stated) | - | - | 282 | - | -
COC(=O)N/N=C/c1ccc(-c2cc(Cl)cc(Cl)c2)o1 | - | - | - | - | 78.9
Cc1ccc(S(=O)(=O)N2[C@@H](c3ccc(Cl)c(Cl)c3)C(C(=O)O)=C[C@H]2C(C)(C)C)cc1 | - | - | 311.5 | - | .
C=CCN=C1N[C@@H](c2cccc(C(F)(F)F)c2)C(C(=O)OC)=C(C)N1CC | - | - | - | - | -
Cc1ccc2cc(CN(C(=O)c3ccncc3)C(C)C)c(=O)[nH]c2c1 | - | - | 305.9 | - | ?
CCOC(=O)c1nc2sc3c(c2c(=O)[nH]1)CCC(C)C3 (configuration not stated) | - | - | - | - | -
CSc1nnc(-c2ccncc2)n1/N=C/c1cn(-c2ccccc2)nc1-c1ccc(Cl)cc1 | - | - | - | - | -
CSc1ccc(CN2CCC(C)(Oc3ccccc3F)C2)cc1 (configuration not stated) | - | - | . | . | .
CCN(CCCNC(=O)C1c2ccccc2C(=O)N(CCOC)C1c1ccc(F)cc1)Cc1ccccc1 (configuration not stated) | - | - | - | - | -
COc1ccc(S(=O)(=O)N2CCOCC2)cc1NC(=O)c1cccc(-n2cccc2)c1 | - | - | - | - | -
COc1cc(OC)c(C(=O)OCC(=O)Nc2ccc(S(=O)(=O)N3CCOCC3)cc2)cc1OC | - | - | - | - | .
O=S1(=O)Nc2c(ccc3cccnc23)-c2ccccc21 | - | - | + | - | -
COc1ccc(/C=N/NC(=O)c2cccc(C(=O)N/N=C/c3ccc(OC)cc3)n2)cc1 | - | - | 306 | - | -
Cc1ccc(CNC(=O)CSCc2cccc(F)c2)cc1 | - | - | - | - | 94
N/C(Cc1ccc(Cl)cc1Cl)=N\OC(=O)Cc1ccccc1 | - | - | - | - | -
CCC1(c2ccc(F)cc2)NC(=O)N(CC(=O)c2cc(C)n(C3CC3)c2C)C1=O (configuration not stated) | - | - | - | - | -
COc1ccc(-n2nc(C(=O)NCC(=O)N3CCN(c4ccccc4)CC3)c3ccccc3c2=O)c(OC)c1 | - | - | - | - | 78.9
O=C(NCC(c1cccs1)N1CCOCC1)c1cc2ccccc2oc1=O (configuration not stated) | - | - | - | - | .
SMILES | NadD inh | FAS-TE inh | SUMO Mot1 rescue | ATG4B inh | Calb FLC
CC1(C)NC(=O)N(CC(O)CN(c2ccccc2)S(=O)(=O)c2ccccc2[N+](=O)[O-])C1=O (configuration not stated) | - | - | - | - | -
COCCNC(=O)C1(C)CCCN(C(=O)COc2ccccc2)C1 (configuration not stated) | - | - | . | . | .
CN(/N=C/c1ccc(O)cc1O)c1nc(-c2ccccc2)cc(-c2ccccc2)n1 | 33 | - | - | - | -
COc1cc(/C=N/Nc2ccc(C(F)(F)F)cn2)ccc1O | - | - | + | - | -
CCCCN(C(=O)COC(=O)COc1c(C)cc(C)cc1C)c1c(N)n(CCC)c(=O)[nH]c1=O | - | - | 286.5 | - | -
CCCCn1c(/N=C/c2ccccc2NS(=O)(=O)c2ccc(C)cc2)nc2ccccc21 | - | - | - | - | .
Oc1c(Br)cc(Br)cc1C=NCc1ccc(F)cc1 | - | - | - | 74 | -
CC(C)Cc1nnc(NC(=O)CCC(=O)N2CCCCC2)s1 | - | - | - | - | -
O=C1NC[C@H](CCCCN2C[C@H](Cc3ccc(O)cc3)N(CC3CCCCC3)C(=O)C2=O)N(CCC2CCCCC2)C1=O | - | - | . | . | .
CCOC(=O)C1CCCN(Cc2nc(CC3CC3)no2)C1 (configuration not stated) | - | - | + | - | -
COc1ccccc1N1CCN(c2nc(C)nc3c2oc2ccccc23)CC1 | - | - | - | 45 | -
Cc1nn(C)c(C)c1/C=C/C(=O)c1ccc(Cl)cc1Cl | - | - | . | - | 92
CC(C)C[C@H](N)C(=O)N1CCC(C(=O)N[C@H](C(=O)NC(C)c2ccccc2)C(C)C)CC1 (some centres not stated) | - | - | 788 | - | -
Nc1ccc(Oc2ccc3c(c2)C(=O)N(CC2CCCO2)C3=O)cc1 (configuration not stated) | - | - | 284.1 | - | -
COc1cccc(C(=O)Nc2ccc(NC(=O)C3C4C=CC(C4)C3C(=O)O)cc2)c1 (configuration not stated) | - | - | - | - | -
O=C(Nc1ccc([N+](=O)[O-])cc1)/C(=C/c1cccc([N+](=O)[O-])c1)NC(=O)C1CCCCC1 | - | 59 | - | - | -
COc1ccccc1[C@]1(C)ON(c2ccccc2C(F)(F)F)C1=O | - | - | 296 | - | .
COc1cc(=O)[nH]c(SC(C)C(=O)Nc2ccc3ccccc3c2)n1 (configuration not stated) | - | - | - | - | -
COC(=O)c1[nH]c2cc(C)ccc2c1NC(=O)CN1CCOCC1 | - | - | - | - | -
O=C1C(Cc2ccccc2)Nc2ncnc(N3CCCCC3)c2N1Cc1ccc(Cl)cc1 (configuration not stated) | 35.7 | - | - | - | -
Cc1ccc2c(c1)cc(CN(Cc1ccc3c(c1)OCO3)C(=O)c1ccccc1)c1nnnn12 | - | - | 336.5 | - | -
CCCCCCCCCCn1ccc(=N)cc1 | - | - | - | - | 108
O=C(COc1nncc2ccccc12)NCCC1=CCCCC1 | - | - | - | - | -
Cc1ccc(CNc2ccccc2C(=O)O)s1 | - | - | - | - | -
O=C(O)c1cnc(-c2ccccc2)nc1Sc1ccc(Cl)cc1Cl | - | - | - | - | 106
CC(C)=CCc1c2c(c(O)c3c(=O)c4c(oc13)-c1cc(O)c(O)cc1OC4C=C(C)C)C=CC(C)(C)O2 (configuration not stated) | . | . | - | - | 88.9
COc1ccc(Cl)cc1C(=O)OCC(=O)NCCNC(=O)COC(=O)c1cc(Cl)ccc1OC | - | - | - | - | -
CN1CCc2c(sc(NC(=O)c3cc(Cl)sc3Cl)c2C(N)=O)C1 | - | - | - | - | -
O=C(C1CCCN(c2ncnc3c2nc2n3CCCCC2)C1)N1CCN(c2cccc(Cl)c2)CC1 (configuration not stated) | - | - | - | - | -

Compound activity deposited in PubChem BioAssay by several laboratories.
